Laboratory results reported in PubChem BioAssay AID1159580 (chemical genetic matrix, 2015).
Where “and” joins values, the source holds several entries; their conditions need not be identical. Equal values may be shown once. Among all 5,500 compounds or so, about 2,000 (36%) were called active. Roughly 18% stayed inconclusive and do not appear here. No stated cut-off is given here; in the data, active means normalized growth mostly below about 0.91 (no sharp cut-off); inconclusive means no clear call, values can overlap the other calls; inactive means mostly above about 0.92. The list shows a part of the results.

Assay: chemical genetic growth profiling, strain panel (AID 1159580);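 further: tested at 20 µM; growth read once vehicle control cultures reached saturation at 30 °C; 1 = growth at the plate median or of vehicle wells; lower values mean less growth of the strain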
Conditions: S. cerevisiae deletion strains, growth OD

Measured: normalized growth

CC(=O)OC(C)C[N+](C)(C)C (stereo not given)
inactive: locus YAL013W, strain DEP1, hits give low values 1.02 and 1 | locus YAL021C, strain ccr4, hits give low values 1 | locus YAL026C, strain drs2, hits give low values 1 | locus YAL030W, strain snc1, hits give low values 1 | locus YAL040C, strain CLN3, hits give low values 0.999 | locus YBL061C, strain skt5, hits give low values 1.01 | locus YBR009C, strain hhf1, hits give low values 1 | locus YBR021W, strain FUR4, hits give low values 1.03 | locus YBR023C, strain chs3, hits give low values 1 | locus YBR171W, strain sec66, hits give low values 0.994 | locus YBR229C, strain ROT2, hits give low values 1.01 | locus YBR231C, strain swc5, hits give low values 0.991 | locus YBR279W, strain paf1, hits give low values 1 | locus YCL011C, strain gbp2, hits give low values 1.01 | locus YCL016C, strain dcc1, hits give low values 1.01 | locus YCL029C, strain bik1, hits give low values 1.01 | locus YCL061C, strain MRC1 (second series), hits give low values 1 | locus YCL069W, strain vba3, hits give low values 1 | locus YCR088W, strain abp1, hits give low values 1.01 | locus YDL005C, strain med2, hits give low values 1.02 | locus YDL035C, strain GPR1, hits give low values 1.03 | locus YDL040C, strain nat1, hits give low values 1 | locus YDL074C, strain BRE1, hits give low values 1.01 | locus YDL101C, strain DUN1, hits give low values 1 | locus YDL134C, strain PPH21, hits give low values 1.02 | locus YDL185W, strain tfp1, hits give low values 1.02 | locus YDL192W, strain arf1, hits give low values 1.02 | locus YDR001C, strain nth1, hits give low values 0.993 | locus YDR069C, strain doa4, hits give low values 0.988 | locus YDR101C, strain arx1, hits give low values 0.996 | locus YDR137W, strain rgp1, hits give low values 0.99 | locus YDR150W, strain NUM1, hits give low values 1.02 and 0.997 | locus YDR159W, strain sac3, hits give low values 1 | locus YDR162C, strain NBP2, hits give low values 1.05 | locus YDR195W, strain ref2 0.982 | locus YDR297W, strain sur2, hits give low values 1 | locus YDR318W, strain mcm21, hits give low values 1.01 | locus YDR334W, strain swr1, hits give low values 0.997 | locus YDR335W, strain msn5, hits give low values 0.998 | locus YDR363W, strain ESC2, hits give low values 0.965 | locus YDR388W, hits give low values 1.02 | locus YDR392W, strain spt3, hits give low values 1 | locus YDR502C, strain sam2, hits give low values 1.01 | locus YEL003W, strain gim4, hits give low values 1.01 | locus YEL037C, strain rad23, hits give low values 1 | locus YEL061C, strain CIN8 (second series), hits give low values 0.995 | locus YEL061C, strain CIN8, hits give low values 1.01 | locus YER002W, strain NOP16, hits give low values 0.981 | locus YER015W, strain faa2, hits give low values 0.988 | locus YER016W, strain bim1, hits give low values 0.994 | locus YER110C, hits give low values 1.02 | locus YER111C, strain swi4, hits give low values 1.01 | locus YER155C, strain BEM2 (second series), hits give low values 0.992 | locus YER155C, strain BEM2, hits give low values 1.01 | locus YER167W, strain BCK2, hits give low values 1.02 | locus YFR010W, strain ubp6, hits give low values 0.989 | locus YGL078C, strain dbp3, hits give low values 1.02 | locus YGL086W, strain mad1, hits give low values 1 | locus YGL167C, strain pmr1, hits give low values 1.01 | locus YGL173C, strain kem1, hits give low values 1 | locus YGL227W, strain vid30, hits give low values 0.986 | locus YGL240W, strain doc1, hits give low values 0.985 | locus YGL248W, strain PDE1, hits give low values 0.99 | locus YGL253W, strain hxk2, hits give low values 1 | locus YGR135W, strain pre9, hits give low values 1.06 | locus YGR252W, strain gcn5, hits give low values 1.04 | locus YHR013C, strain ard1, hits give low values 1.02 | locus YHR027C, strain rpn1, hits give low values 1 | locus YHR030C, strain SLT2, hits give low values 1.01 and 1.02 | locus YHR079C, strain IRE1 (second series), hits give low values 1.01 | locus YHR079C, strain IRE1, hits give low values 1 | locus YHR094C, strain hxt1, hits give low values 1.02 | locus YHR129C, strain ARP1, hits give low values 1 | locus YHR142W, strain chs7, hits give low values 1.01 | locus YHR200W, strain rpn10, hits give low values 1.02 | locus YIL066C, strain RNR3, hits give low values 1.02 | locus YIL073C, strain SPO22, hits give low values 1.13 | locus YIL125W, strain kgd1, hits give low values 1.01 | locus YIR030C, strain dcg1, hits give low values 1.01 | locus YJL092W, strain hpr5, hits give low values 0.993 | locus YJL095W, strain BCK1 (second series), hits give low values 1.01 | locus YJL095W, strain BCK1, hits give low values 1.02 and 1.03 | locus YJL115W, strain asf1, hits give low values 0.995 | locus YJL129C, strain trk1, hits give low values 0.987 | locus YJL134W, strain LCB3, hits give low values 1.01 | locus YJL154C, strain vps35, hits give low values 1.01 | locus YJL164C, strain tpk1, hits give low values 1.01 | locus YJL166W, strain qcr8, hits give low values 0.976 | locus YJL168C, strain set2, hits give low values 1.01 | locus YJL187C, strain SWE1 (second series), hits give low values 1.02 | locus YJL187C, strain SWE1, hits give low values 1.01 | locus YJR043C, strain POL32, hits give low values 1.02 | locus YJR066W, strain TOR1, hits give low values 0.985 | locus YJR075W, strain HOC1, hits give low values 1.02 | locus YKL009W, strain mrt4, hits give low values 1.04 | locus YKL068W, hits give low values 1.02 | locus YKL085W, strain MDH1 (second series), hits give low values 1.01 | locus YKL085W, strain MDH1, hits give low values 1.01 | locus YKL160W, strain elf1, hits give low values 0.987 | locus YKL190W, strain CNB1, hits give low values 1.02 | locus YKR001C, strain vps1, hits give low values 1.02 | locus YKR026C, strain gcn3, hits give low values 0.985 | locus YKR091W, strain srl3, hits give low values 0.996 | locus YLL001W, strain dnm1, hits give low values 0.97 | locus YLL026W, hits give low values 0.989 | locus YLL041C, strain sdh2, hits give low values 1.01 | locus YLR027C, strain aat2, hits give low values 0.989 | locus YLR039C, strain RIC1, hits give low values 1.06 | locus YLR058C, strain SHM2, hits give low values 1.01 | locus YLR102C, strain apc9, hits give low values 1 | locus YLR113W, strain HOG1, hits give low values 0.981 | locus YLR221C, strain rsa3, hits give low values 1 | locus YLR258W, strain gsy2, hits give low values 1 | locus YLR262C, strain YPT6 (second series), hits give low values 0.994 | locus YLR262C, strain YPT6, hits give low values 1.05 | locus YLR268W, strain sec22, hits give low values 1.01 | locus YLR320W, strain mms22, hits give low values 0.999 | locus YLR330W, strain CHS5, hits give low values 1.01 | locus YLR342W, strain FKS1 (second series), hits give low values 1.05 | locus YLR342W, strain FKS1, hits give low values 1 | locus YLR357W, strain rsc2, hits give low values 0.981 | locus YLR370C, strain arc18, hits give low values 1 | locus YLR371W, strain rom2, hits give low values 1.01 | locus YLR384C, strain iki3, hits give low values 0.996 | locus YLR418C, strain cdc73, hits give low values 1.06 | locus YML016C, strain PPZ1, hits give low values 0.999 | locus YML032C, strain rad52, hits give low values 1.01 | locus YML120C, strain ndi1, hits give low values 1 | locus YML124C, strain tub3, hits give low values 1.01 | locus YMR058W, strain fet3, hits give low values 0.991 | locus YMR078C, strain ctf18, hits give low values 1.02 | locus YMR125W, strain sto1, hits give low values 0.993 | locus YMR129W, hits give low values 0.993 | locus YMR205C, strain PFK2, hits give low values 1 | locus YMR223W, strain ubp8, hits give low values 1.07 | locus YMR231W, strain pep5, hits give low values 0.994 | locus YMR307W, strain GAS1, hits give low values 1.03 | locus YNL067W, strain RPL9B, hits give low values 1.02 | locus YNL071W, strain lat1, hits give low values 0.999 | locus YNL153C, strain GIM3, hits give low values 1.01 | locus YNL175C, strain NOP13, hits give low values 1.01 | locus YNL183C, strain NPR1, hits give low values 0.969 | locus YNL197C, strain WHI3, hits give low values 1 | locus YNL209W, strain ssb2, hits give low values 1 | locus YNL224C, strain SQS1, hits give low values 0.983 | locus YNL233W, strain BNI4, hits give low values 1.01 | locus YNL248C, strain rpa49, hits give low values 0.988 | locus YNL250W, strain rad50, hits give low values 1.05 | locus YNL271C, strain bni1, hits give low values 1.02 | locus YNL298W, strain CLA4, hits give low values 1.02 | locus YNL307C, strain MCK1, hits give low values 1.03 | locus YNL322C, strain KRE1 (second series), hits give low values 1.01 | locus YNL322C, strain KRE1, hits give low values 1.01 | locus YNR049C, strain mso1, hits give low values 1.01 | locus YNR052C, strain pop2, hits give low values 1.01 | locus YOL012C, strain htz1 1.09 | locus YOL147C, strain pex11, hits give low values 1.02 | locus YOR001W, strain rrp6, hits give low values 0.987 | locus YOR061W, strain CKA2, hits give low values 1.01 | locus YOR069W, strain VPS5, hits give low values 1.01 | locus YOR070C, strain gyp1, hits give low values 1 | locus YOR080W, strain dia2, hits give low values 1.01 | locus YOR083W, strain WHI5 (second series), hits give low values 1 | locus YOR083W, strain WHI5, hits give low values 0.977 | locus YOR106W, strain vam3, hits give low values 0.994 | locus YOR136W, strain idh2, hits give low values 1.01 | locus YOR144C, strain elg1, hits give low values 1.01 | locus YOR184W, strain ser1, hits give low values 1.02 | locus YOR231W, strain MKK1, hits give low values 0.947 | locus YOR265W, strain rbl2, hits give low values 1 | locus YOR270C, strain vph1, hits give low values 1.02 | locus YOR290C, strain snf2, hits give low values 0.989 | locus YOR316C, strain cot1, hits give low values 1.01 | locus YPL051W, strain arl3, hits give low values 0.999 | locus YPL055C, strain LGE1, hits give low values 1.02 | locus YPL078C, strain atp4, hits give low values 0.981 | locus YPL106C, strain sse1, hits give low values 1.01 | locus YPL240C, strain hsp82, hits give low values 1 | locus YPL241C, strain CIN2, hits give low values 1 | locus YPL256C, strain CLN2, hits give low values 1.03 | locus YPR119W, strain clb2, hits give low values 1.01 | locus YPR141C, strain kar3, hits give low values 1.01 | locus YPR163C, strain tif3, hits give low values 1.02 | locus YPR167C, strain met16, hits give low values 1.01 | strain wtn01, hits give low values 1
